The values that follow come from the OligoGym collection.
Further: reference of the scale not given here.

In one assay the target is DLAT. The experiment in a line: pooled miR-30 sensor sort-seq; sequence = guide strand. As to conditions: shRNA.
As for TTCTCCCATATTTACATCGATA, the sensor-assay potency score (higher = more potent) was -1.59.

For the sequence TCTTTTTCTACAATGATACAGA, the sensor-assay potency score (higher = more potent) is -0.772.

Regarding TAGAAAGGTAATAATGAGGTAT, the sensor-assay potency score (higher = more potent) was -0.0638.

With TTTCTCTACTGCCAACTTCTTT, the sensor-assay potency score (higher = more potent) was -1.09.

For TTCATTATCTGCAGGGACCAGT, the sensor-assay potency score (higher = more potent) is -0.346.

Regarding TATCTGTGAAGACACCTGTAGG, the sensor-assay potency score (higher = more potent) was -1.1.

For TTTTAAATCTGTTACTTCGGTT, the sensor-assay potency score (higher = more potent) is -0.836.

As to TTGTGTAAGATCAATCCCTTTC, the sensor-assay potency score (higher = more potent) is -0.362.

For the sequence TTTAAATCTGTTACTTCGGTTG, the sensor-assay potency score (higher = more potent) is -0.374.

Turning to TTCTCTACTGCCAACTTCTTTG, the sensor-assay potency score (higher = more potent) was -0.772.

Take TTTGTCTTATAACTGTGTCCAT: the sensor-assay potency score (higher = more potent) is -0.255.

Consider TTGTCTTATAACTGTGTCCATC, for which the sensor-assay potency score (higher = more potent) is -1.31.

The target in another assay is DLGAP2. Described as above. As to conditions: shRNA.
As for TAGATCTCGATGCTGTCCGCGC, the sensor-assay potency score (higher = more potent) was -0.416.

ATAGGTGCTGTCGCTGTCCAGG: the sensor-assay potency score (higher = more potent) was -0.97.

For the sequence TAGAACGTTTAAAACGTCCGTG, the sensor-assay potency score (higher = more potent) was -0.169.

Consider TTTTTTTGAATGCTACAGCTGG, for which the sensor-assay potency score (higher = more potent) was -0.304.

For TCCTTGTTCGGAAACATCCCGG, the sensor-assay potency score (higher = more potent) is -1.01.

TTCAACTTCACTGAAGACGGAC: the sensor-assay potency score (higher = more potent) is -0.0753.

For TTGACGTCGTTGTTGCTCTTGG, the sensor-assay potency score (higher = more potent) turned out to be 0.201.

With TTTACCGAGAATTTCCTCCGAG, the sensor-assay potency score (higher = more potent) came out at 0.34.

Take TTGTATATGAGACAGCTGCTGT: the sensor-assay potency score (higher = more potent) is -0.506.

In the case of TTGTCTGTCGGGCAGGTCCAGG, the sensor-assay potency score (higher = more potent) is -1.29.

In the case of TAGCTGTGACTCCTTGTTCGGA, the sensor-assay potency score (higher = more potent) is -0.676.

In the case of TTGTTCGGAAACATCCCGGGAG, the sensor-assay potency score (higher = more potent) was determined as 0.236.

For a further assay, the target named is DMBX1. Described as above. Conditions: shRNA.
Take TGACTGCTCAGACAGACTCAGG: the sensor-assay potency score (higher = more potent) was -1.97.

Sequence TCACGCATCACCACATCTGGGT showed a sensor-assay potency score (higher = more potent) of 0.0309.

For the sequence TTCTTCCGGAACTTGGCCCGGC, the sensor-assay potency score (higher = more potent) was -0.414.

For the sequence TTTTACTGTTCAGGGTAGCTGA, the sensor-assay potency score (higher = more potent) was -0.522.

Regarding TTGAACCACACCTGCACCCGGG, the sensor-assay potency score (higher = more potent) is -0.844.

As for TTACTGTTCAGGGTAGCTGATG, the sensor-assay potency score (higher = more potent) was -1.25.

As for TGAGCCGTGAACGCTGTGCGGC, the sensor-assay potency score (higher = more potent) is -1.33.

Turning to TTCCTTCTGCAGGCTACGCTGC, the sensor-assay potency score (higher = more potent) was -1.18.

In the case of TGAACCACACCTGCACCCGGGC, the sensor-assay potency score (higher = more potent) is -1.56.

Consider TGGGTAGTGAGTCTTCTGGAAG, for which the sensor-assay potency score (higher = more potent) is -2.04.

Take TCTGGGTAGTGAGTCTTCTGGA: the sensor-assay potency score (higher = more potent) is -0.662.

On to TTGTACATGGCGCTGAGTGAGT, for which the sensor-assay potency score (higher = more potent) is -0.81.

For a further assay, the target named is DMKN. Described as above. As to conditions: shRNA.
The sequence TGTAATTGTAGTTCTGATCGGC came in with a sensor-assay potency score (higher = more potent) of 0.784.

Regarding TGACTGAGTACTTCCCACCATA, the sensor-assay potency score (higher = more potent) was -1.25.

For the sequence TTTGCAGGGGTCTTGACTGAGT, the sensor-assay potency score (higher = more potent) is -1.13.

Sequence TTGTAGTTCTGATCGGCTCTGC showed a sensor-assay potency score (higher = more potent) of 0.13.
